Drawing on PubChem BioAssay (NCATS), this text covers max response for 10 molecules.

“And” between values parts separate entries of the source, which are not always exact repeats. Equal entries are not always repeated. A number with no mark means an inactive call. The call rests on the fitted dose curve; in most records, active means well fitted activation curve with a large enough effect; inconclusive means small, poorly fitted or top-dose-only effect; inactive means flat fitted curve, though single readings scatter.

Chain of Peroxisome proliferator-activated receptor alpha (Homo sapiens) (Q07869 whole entry, looked up): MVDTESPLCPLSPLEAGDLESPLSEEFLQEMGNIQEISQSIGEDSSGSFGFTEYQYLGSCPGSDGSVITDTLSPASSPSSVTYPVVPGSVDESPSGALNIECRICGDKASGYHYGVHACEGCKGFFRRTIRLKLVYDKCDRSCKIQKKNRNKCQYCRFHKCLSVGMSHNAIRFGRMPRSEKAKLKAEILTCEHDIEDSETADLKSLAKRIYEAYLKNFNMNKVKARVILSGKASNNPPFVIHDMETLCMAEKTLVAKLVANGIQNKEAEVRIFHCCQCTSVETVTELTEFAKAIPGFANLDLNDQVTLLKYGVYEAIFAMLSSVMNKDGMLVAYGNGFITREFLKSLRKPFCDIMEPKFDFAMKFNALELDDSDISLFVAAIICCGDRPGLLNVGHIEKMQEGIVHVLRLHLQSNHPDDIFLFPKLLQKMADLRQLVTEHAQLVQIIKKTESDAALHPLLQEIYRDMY

The test has as its target Peroxisome proliferator-activated receptor alpha (Homo sapiens) (UniProt Q07869). The test is described as follows: qHTS assay for small molecule agonists of the peroxisome proliferator-activated receptor alpha (PPARalpha) signaling pathway (AID 651778). Further: % of control where 0% means no effect. To be noted: PathHunter PPARalpha complementation, chemiluminescence, 6 h; max response: stronger effect = higher value. In outline: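 Cells plated at 2,000/well and held overnight at 37 C, 5% CO2, then compound added by pin tool for 6 hr; after PathHunter detection reagent and 60 min at room temperature, chemiluminescence from enzyme complementation was read.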
With `CC(=O)CC(c1ccccc1)c1c(O)c2ccccc2oc1=O` (stereo not given), the max response is -0.925%.

For the molecule `C[C@]12C=CC(=O)C=C1CC[C@@H]1[C@@H]2C(=O)C[C@@]2(C)[C@H]1CC[C@]2(O)C(=O)CO`, the max response was -2.07%.

Turning to `O=C(N[C@H](CO)[C@H](O)c1ccc([N+](=O)[O-])cc1)C(Cl)Cl`, the max response is 0.618% and -1.35%.

Take `N[C@@H](Cc1ccc(O)c(O)c1)C(=O)O`: the max response is -1.63%.

With `NNC(=O)c1ccncc1`, the max response was -1.45%.

On to `OC(Cn1cncn1)(Cn1cncn1)c1ccc(F)cc1F`, for which the max response is -1.95%.

Take `Cc1cc(NS(=O)(=O)c2ccc(N)cc2)no1`: the max response was -1.17%.

Regarding `Cc1ncc([N+](=O)[O-])n1CCO`, the max response is -0.879%.

For `O=C(O)c1cc(=O)[nH]c(=O)[nH]1`, the max response was -0.877%.

On to `CCc1cc(C(N)=S)ccn1`, for which the max response was -3.66% and -3.46%.
